PubChem BioAssay (NCATS)
Records with an inconclusive call do not appear. Where a call stands in place of a potency, no number is given. The source made the active and inactive calls. Calls follow the shape of the dose curve; as a rule, active = well fitted inhibition curve with a large enough effect; inconclusive = small, poorly fitted or top-dose-only effect; inactive = flat fitted curve, though single readings scatter.

Columns and labels:
Test in all cases: qHTS profiling for inhibitors of Plasmodium falciparum proliferation (AID 504749); also: nearly all actives have a fitted effect of over 60% in size
Settings in all cases: P. falciparum in erythrocytes, SYBR Green DNA, 72 h; series mostly up to 28.7 µM
DIV17 = tested on: DIV17
Outline: (§1)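 In a 72 h erythrocytic culture (37 C, humidified, 5% CO2) at 2.5% hematocrit and 0.3% starting parasitemia, compounds were tested; SYBR Green I in detergent lysis buffer stained parasite DNA overnight.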

DIV30 = tested on: DIV30
Outline: as §1

Dd2 = tested on: Dd2
Outline: as §1

ECU = tested on: ECU
Outline: as §1

FAB9 = tested on: FAB9
Outline: as §1

GB4 = tested on: GB4
Outline: as §1

HB3 = tested on: HB3
Outline: as §1

ICS = tested on: ICS
Outline: as §1

JCK = tested on: JCK
Outline: as §1

N140 = tested on: N140
Outline: as §1
Potency is read from the fitted curve at half-maximal effect.

Row | Structure (SMILES) | Potency (DIV17) | Potency (DIV30) | Potency (Dd2) | Potency (ECU) | Potency (FAB9) | Potency (GB4) | Potency (HB3) | Potency (ICS) | Potency (JCK) | Potency (N140)
1 | CC(=O)NC(Cc1ccccc1)C(=O)O (stereo not given) | inactive | inactive | inactive | inactive | inactive | inactive | inactive | inactive | inactive | inactive
2 | NCCNCCNCCNCCN | inactive | inactive | inactive | inactive | inactive | inactive | inactive | inactive | inactive | inactive
3 | Cn1c(=O)c2c(ncn2CC2OCCO2)n(C)c1=O | inactive | inactive | inactive | inactive | inactive | inactive | inactive | inactive | inactive | inactive
4 | CCN(CC)CCNC(=O)c1cc(Cl)c(N)cc1OC | inactive | inactive | inactive | inactive | inactive | inactive | inactive | inactive | inactive | inactive
5 | CC(O)CN(CCN(CC(C)O)CC(C)O)CC(C)O (stereo not given) | inactive | inactive | inactive | inactive | inactive | inactive | inactive | inactive | inactive | inactive
6 | O=C1NS(=O)(=O)c2ccccc21 | inactive | inactive | inactive | inactive | inactive | inactive | inactive | inactive | inactive | inactive
7 | O=C(O)[C@@H]1CSCN1 | inactive | inactive | inactive | inactive | inactive | inactive | inactive | inactive | inactive | inactive
8 | CCCCC(CC)COC(=O)c1ccccc1O (stereo not given) | inactive | inactive | inactive | inactive | inactive | inactive | inactive | inactive | inactive | inactive
9 | CCN(CC)CCSC(=O)C(c1ccccc1)c1ccccc1 | inactive | inactive | inactive | inactive | inactive | inactive | inactive | inactive | inactive | inactive
10 | CCCCc1ncc(/C=C(\Cc2cccs2)C(=O)O)n1Cc1ccc(C(=O)O)cc1 | inactive | inactive | inactive | inactive | inactive | inactive | inactive | inactive | inactive | inactive
11 | COc1ccc2c(c1)C(=O)N(CCc1ccc(S(=O)(=O)NC(=O)NC3CCCCC3)cc1)C(=O)C2(C)C | inactive | inactive | inactive | inactive | inactive | inactive | inactive | inactive | inactive | inactive
12 | C[C@@H]1CN(c2c(F)c(F)c3c(=O)c(C(=O)O)cn(C4CC4)c3c2F)C[C@H](C)N1 | inactive | inactive | inactive | inactive | inactive | inactive | inactive | inactive | inactive | inactive
13 | O=c1cc[nH]c(=O)[nH]1 | inactive | inactive | inactive | inactive | inactive | inactive | inactive | inactive | inactive | inactive
14 | CC1(C)CO[C@@H](CC(=O)O)CN1 | inactive | inactive | inactive | inactive | inactive | inactive | inactive | inactive | inactive | inactive
15 | COc1ccccc1O | inactive | inactive | inactive | inactive | inactive | inactive | inactive | inactive | inactive | inactive
16 | CCOC(=O)c1ccc(O)cc1 | inactive | inactive | inactive | inactive | inactive | inactive | inactive | inactive | inactive | inactive
17 | COc1ccc(S(=O)(=O)Nc2nnc(CC(C)C)s2)cc1 | inactive | inactive | inactive | inactive | inactive | inactive | inactive | inactive | inactive | inactive
18 | O=C(O)COc1nn(Cc2ccccc2)c2ccccc12 | inactive | inactive | inactive | inactive | inactive | inactive | inactive | inactive | inactive | inactive
19 | CCCCN1CCCC[C@H]1C(=O)Nc1c(C)cccc1C | inactive | inactive | inactive | inactive | inactive | – | inactive | inactive | inactive | inactive
20 | OCC(O)CN1CCN(c2ccccc2)CC1 (stereo not given) | inactive | inactive | inactive | inactive | inactive | inactive | inactive | inactive | inactive | inactive
21 | CCCCCCCCCCCCCCCCCCOCC(O)CO (stereo not given) | inactive | inactive | inactive | inactive | inactive | inactive | inactive | inactive | inactive | inactive
22 | Cc1cccc(Nc2cc(Cl)nc(SCC(=O)O)n2)c1C | inactive | inactive | inactive | inactive | inactive | inactive | inactive | inactive | inactive | inactive
23 | NCCNCCNCCN | inactive | inactive | inactive | inactive | inactive | inactive | inactive | inactive | inactive | inactive
24 | CCN(CC)CCNC(=O)c1c(C)[nH]c(/C=C2\C(=O)Nc3ccc(F)cc32)c1C | 5.36 µM (active) | 13.5 µM (active) | 11.2 µM (active) | 7.94 µM (active) | – | 7.57 µM (active) | 8.91 µM (active) | 3.98 µM (active) | – | 8.91 µM (active)
25 | NC(=O)NC(=O)Cc1ccccc1 | inactive | inactive | inactive | inactive | inactive | inactive | inactive | inactive | inactive | inactive

Row | Structure (SMILES) | Potency (DIV17) | Potency (DIV30) | Potency (Dd2) | Potency (ECU) | Potency (FAB9) | Potency (GB4) | Potency (HB3) | Potency (ICS) | Potency (JCK) | Potency (N140)
26 | C[C@](N)(Cc1ccc(O)cc1)C(=O)O | inactive | inactive | inactive | inactive | inactive | inactive | inactive | inactive | inactive | inactive
27 | O=S(=O)(O)c1cc(I)c(O)c2ncccc12 | inactive | inactive | inactive | inactive | inactive | inactive | inactive | – | inactive | inactive
28 | CCCCN(CCCC)CC(O)c1cc(Cl)cc2c1-c1ccc(Cl)cc1/C2=C/c1ccc(Cl)cc1 (stereo not given) | 0.0135 µM (active) | 0.0067 µM (active) | 0.0089 µM (active) | 0.0056 µM (active) | 0.316 µM (active) | – | 0.0141 µM (active) | 0.0014 µM (active) | – | 0.0045 µM (active)
29 | COc1ccc(Cl)cc1C(=O)NCCc1ccc(S(=O)(=O)NC(=O)NC2CCCCC2)cc1 | inactive | inactive | inactive | – | inactive | inactive | inactive | inactive | inactive | inactive
30 | O=C(O)CC(O)C(=O)O (stereo not given) | inactive | inactive | inactive | inactive | inactive | inactive | inactive | inactive | inactive | inactive
31 | OCCN1CCN(CCCN2c3ccccc3Sc3ccc(Cl)cc32)CC1 | 5.1 µM (active) | inactive | 3.55 µM (active) | 3.16 µM (active) | – | 4.55 µM (active) | – | 3.98 µM (active) | – | 3.55 µM (active)
32 | N[C@@H](CSCCCO)C(=O)O | inactive | inactive | inactive | inactive | inactive | inactive | inactive | inactive | inactive | inactive
33 | CC1=C(CC(=O)O)c2cc(F)ccc2/C1=C\c1ccc(S(C)=O)cc1 (stereo not given) | inactive | inactive | inactive | inactive | inactive | inactive | inactive | – | inactive | inactive
34 | C=Cc1c(C)c2cc3[nH]c(cc4nc(cc5nc(cc1[nH]2)C(C)=C5CCC(=O)O)C(CCC(=O)O)=C4C)c(C)c3C=C | inactive | inactive | inactive | inactive | inactive | inactive | inactive | inactive | inactive | inactive
35 | Cc1c(Cl)cccc1Nc1ccccc1C(=O)O | inactive | inactive | inactive | inactive | inactive | inactive | – | – | inactive | inactive
36 | O=c1[nH]c(=O)c2[nH]c(=O)[nH]c2[nH]1 | inactive | inactive | inactive | inactive | inactive | inactive | inactive | inactive | inactive | inactive
37 | CCn1cc(C(=O)O)c(=O)c2cnc(N3CCNCC3)nc21 | inactive | inactive | inactive | inactive | inactive | inactive | inactive | – | inactive | inactive
38 | COc1cc(C)c(Cc2cnc(N)nc2N)cc1OC | inactive | inactive | inactive | 5.01 µM (active) | 5.62 µM (active) | 3.79 µM (active) | – | inactive | inactive | inactive
39 | O=S(=O)(O)NC1CCCCC1 | inactive | inactive | inactive | inactive | inactive | inactive | inactive | inactive | inactive | inactive
40 | Nc1ccc(S(=O)(=O)Nc2ccccc2)cc1 | inactive | inactive | inactive | inactive | inactive | inactive | inactive | inactive | inactive | inactive
41 | C[C@H]1O[C@@H](n2cc(F)c(=O)[nH]c2=O)[C@H](O)[C@@H]1O | inactive | inactive | inactive | inactive | inactive | inactive | inactive | – | inactive | inactive
42 | CCCCOC(=O)c1ccc(O)cc1 | inactive | inactive | inactive | inactive | inactive | inactive | inactive | – | inactive | inactive
43 | O=c1cc[nH]c(=S)[nH]1 | inactive | inactive | inactive | inactive | inactive | inactive | inactive | inactive | inactive | inactive
44 | O=c1cc(CO)occ1O | inactive | inactive | inactive | inactive | inactive | inactive | inactive | inactive | inactive | inactive
45 | CCCCCCCCCCCCCCCC(=O)NCCO | inactive | inactive | inactive | inactive | inactive | inactive | inactive | inactive | inactive | inactive
46 | CC(C)(C)C(=O)C(Oc1ccc(Cl)cc1)n1ccnc1 (stereo not given) | 13.5 µM (active) | 12 µM (active) | 11.2 µM (active) | 10 µM (active) | inactive | 13.5 µM (active) | – | 12.6 µM (active) | inactive | 8.91 µM (active)
47 | O=C(O)CN1C(=O)c2cccc3cccc(c23)C1=O | inactive | inactive | inactive | inactive | inactive | – | inactive | inactive | inactive | inactive
48 | Oc1cccc(O)c1 | inactive | inactive | inactive | inactive | inactive | inactive | inactive | inactive | inactive | inactive
49 | Oc1cn2c(n1)Nc1ccc(Cl)c(Cl)c1C2 | inactive | inactive | inactive | inactive | inactive | inactive | inactive | – | inactive | inactive
50 | COc1cc(C(=O)N2CCOCC2)cc(OC)c1OC | inactive | inactive | inactive | inactive | inactive | inactive | inactive | inactive | inactive | inactive
